Compound activity (PubChem)
Compounds with a hit are over-represented: about 7.3% of the library has one in this group of screens.
NPC1 promoter act: qHTS Assay for NPC1 Promoter Activators; Huh7 NPC1 promoter luciferase reporter, 24 h; Potency, µM (doses to about 9.22 µM), for the others: top-dose activation, hits mostly activators; hit rate 2.4% among 320,000; AID 485313, 2010; note: % of control where 0% means no effect; nearly all actives have a fitted effect of over 60% in size
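Stable NPC1-promoter luciferase Huh7 line; cpd (DMSO) 24 h, 37 °C, 5% CO2; Amplite luciferase reagent 10 min RT; luminescence readout. qHTS format.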
Luc counter: Counterscreen for Luciferase (Kinase-Glo TM) Inhibition. Luciferin 4-monooxygenase (Photuris pensylvanica), Q27757. Potency, µM (top dose mostly 38.3 µM), inactives show at the top dose activity change, negative = inhibition, actives largely listed as inhibitors. AID 1379, 2008. hit rate 0.28% among 200,000. Kinase-Glo luciferase, ATP luminescence, 8 min; note: % is set by controls: 0 for no effect and ±100 for the full control effect; nearly all actives have a fitted effect of over 60% in size
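Luminescence was the read-out, taken after 8-minute incubation at ambient temperature. Luciferase turned over luciferin with 10 uM ATP in imidazole pH 7.2 buffer containing KCl, MgCl2, Tween 20 and BSA.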
FLuc counter: qHTS profiling assay for firefly luciferase inhibitor/activator using purifed enzyme and Km concentrations of substrates (counterscreen for miR-21 project). Luciferin 4-monooxygenase (Photinus pyralis), P08659. purified FLuc, Km substrates, luminescence inhibition. Potency, µM (top dose mostly 57.5 µM), inactives show top-dose activity change, negative = inhibition, actives largely listed as inhibitors. hit rate 6.9% among 360,000. AID 588342, 2011;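 note: plate controls were vehicle for no effect and reference inhibitor for full effect; nearly all actives have a fitted effect of over 55% in size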
Target sequence (P08659 whole entry, looked up): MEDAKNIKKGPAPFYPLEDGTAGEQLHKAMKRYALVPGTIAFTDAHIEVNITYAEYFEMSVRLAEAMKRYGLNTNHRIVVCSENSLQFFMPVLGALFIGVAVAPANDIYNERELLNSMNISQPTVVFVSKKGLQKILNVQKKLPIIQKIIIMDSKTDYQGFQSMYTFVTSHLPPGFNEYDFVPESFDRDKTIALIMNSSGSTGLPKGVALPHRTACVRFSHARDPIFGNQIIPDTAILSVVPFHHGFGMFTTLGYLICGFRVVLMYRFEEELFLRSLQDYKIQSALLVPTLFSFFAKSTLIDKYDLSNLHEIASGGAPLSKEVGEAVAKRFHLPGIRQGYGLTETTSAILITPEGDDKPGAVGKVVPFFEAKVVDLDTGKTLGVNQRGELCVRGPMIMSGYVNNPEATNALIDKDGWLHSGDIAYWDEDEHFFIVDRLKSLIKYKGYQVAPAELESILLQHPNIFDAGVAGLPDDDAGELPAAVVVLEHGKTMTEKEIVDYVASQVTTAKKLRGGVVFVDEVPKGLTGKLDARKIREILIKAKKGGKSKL
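Biochemical qHTS of compounds, final roughly 60 µM downward over six points, against 10 nM purified firefly luciferase using Km concentrations of substrates (10 uM D-luciferin, 10 uM ATP) in Tris acetate pH 7.5 buffer; luminescence output.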
Rab9 prom act: qHTS Assay for Rab9 Promoter Activators; Huh7 Rab9 promoter-luciferase reporter, luminescence, 24 h; Potency, µM (series often up to 9.22 µM), for inactives: at the highest dose activation, negative = inhibition, actives largely listed as activators; hit rate 2.8% among 320,000; AID 485297, 2010; note: % of control where 0% means no effect; nearly all actives have a fitted effect of over 60% in size
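Huh7 cells stably carrying Rab9 promoter–luciferase reporter, plated 1500 cells/well, compound added after 2 h and incubated 24 h at 37 °C; luciferase luminescence then read after 10 min with detection reagent.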
ELG1 genotoxic: qHTS screen for small molecules that induce genotoxicity in human embryonic kidney (HEK293T) cells expressing luciferase-tagged ELG1; hit rate 1.3% among 330,000; HEK293T ELG1-luciferase reporter, luminescence, 16 h; Potency, µM (highest dose often 46 µM), inactives show at the highest dose activity change, positive = activation, most hits filed as activators; note: % of control where 0% means no effect; nearly all actives have a fitted effect of over 60% in size
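Genotoxic stress is detected as increased luminescence from luciferase-tagged ELG1 in HEK293T cells, measured with ONE-Glo after a 16 hr treatment at 37 °C.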
SMN2 splice enh: qHTS Assay for Enhancers of SMN2 Splice Variant Expression. Potency, µM (highest dose often 46.1 µM), for the others: at the highest dose activity change, positive = activation, hits mostly activators. AID 1458, 2008. hit rate 2.8% among 210,000. HEK293 SMN2-luciferase splicing reporter, luminescence, 30-36 h; note: % of control where 0% means no effect; nearly all actives have a fitted effect of over 55% in size
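HEK293 cells carry an SMN2 minigene-luciferase reporter in which exon 7 inclusion puts luciferase in frame. Cells were seeded at 2000 cells/well, attached for 10-12 hours, then exposed to compounds for 30-36 hours at 37C before ONE-Glo luminescence.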
The depositor's hits bear a star; u = inconclusive; x = not tested or not shown; [ ] = remark or other dose. Calls come from the whole dose curve; as a rule, active = well fitted curve in the direction sought with a large enough effect; inconclusive = small, poorly fitted or top-dose-only effect, or another doubt; inactive = no such curve, though single readings can be large; an effect the other way counts as inactive or inconclusive. Potency is the fitted concentration of half-maximal effect.

SMILES	NPC1 promoter act	Luc counter	FLuc counter	Rab9 prom act	ELG1 genotoxic	SMN2 splice enh
O=C(Nc1cccc2ncccc12)c1cc2ccccc2o1	12%	-4%	u	-1%	-1%	-8%
COc1ccc(-c2csc(NC(=O)Cc3ccccc3F)n2)cc1OC	-13%	x	u	-7%	-24%	x
Cc1cccc(NC(=O)c2cnc3n(c2=O)CCS3)c1	3.5µM*	-5%	12µM*	3.5µM*	u	11µM*
O=C(c1cc2cc(Br)ccc2o1)N1CCOCC1	13%	1%	21µM*	u	21%	x
Cc1ccc(C(=O)Nc2cccc(C(=O)O)c2)cc1S(=O)(=O)N1CCOCC1	1.3µM*	17%	1.1µM*	2.2µM*	12%	13µM*
CN1CCc2c(sc(NC(=O)c3ccc4ccccc4c3)c2C(N)=O)C1	u	x	2.7µM*	u	10µM*	x
COC(=O)Cc1ccc(NC(=O)c2cccs2)cc1	u	-19%	21µM*	2.8µM*	15%	11µM*
Cc1ccc(C(=O)Nc2ccc3nccnc3c2)cc1	0.89µM*	-13%	0.95µM*	0.45µM*	u	3.2µM*
Fc1ccccc1CSc1nc2ccccc2[nH]1	1.8µM*	u	2.4µM*	1.3µM*	u	5.6µM*
CCN1CCN(Cc2ccc(NC(=O)c3cc(NC(=O)c4nccnc4N)cc(OC)c3)cc2C(F)(F)F)CC1	0%	x	13µM*	-3%	-6%	x
CC/C(=N\NC(=O)c1cc(C2CC2)[nH]n1)c1ccccc1	3.5µM*	x	13µM*	u	u	x
O=C(NN=C1CCCC1)c1n[nH]c2c1CCC2	13%	u	u	24%	u	x
COc1cc(/C=N/NC(=O)c2csc3c2CCCC3)cc(OC)c1O	7%	-5%	-19%	0%	-1%	8%
O=C(Nc1ccc(N2CCCC2)cc1)c1cccc(-c2cc3ccccc3oc2=O)c1	6%	1%	11µM*	1%	-2%	-18%
CCC(NC(=O)c1ccccc1NC(=O)c1ccc(OC)cc1)C(=O)N1CCCC1 (stereo not drawn)	21%	-1%	17µM*	24%	13%	u
Cc1ccc(OC(=O)c2cccc(S(=O)(=O)N(C)C)c2)c(-n2nc3ccccc3n2)c1	3.5µM*	1%	-17%	2.8µM*	4.6µM*	u
CCCC(=O)Nc1nnc(/C=C/c2ccc(OC)cc2)s1	22%	x	u	17%	2%	x
C=CCN(CC=C)CC(O)Cn1c2ccccc2c2ccccc21 (stereo not drawn)	-1%	-1%	2%	-3%	-8%	-29%
CCc1noc(C)c1C(=O)NCCc1ccc(F)cc1	-1%	x	2%	-2%	0%	x
O=C(Nc1ccc(NC(=O)C2CCCCC2)nc1)c1ccccn1	u	-30%	17µM*	3.5µM*	u	22µM*
Cc1cc(C)cc(NC(=O)Cc2noc3ccccc23)c1	x	x	-17%	x	x	x
O=C(N/N=C/c1c[nH]c2ccccc12)c1cc(-c2ccccc2)n[nH]1	-1%	-2%	12µM*	0%	-4%	2%
CC(C)C(C(=O)O)N1C(=O)/C(=C/C=C/c2ccco2)SC1=S (stereo not drawn)	-3%	-24%	-19%	0%	0%	-18%
COc1ccccc1C(=O)NNC(=O)c1ccc(F)cc1	26%	-9%	u	u	u	11µM*
CC(/C=C/c1ccccc1)=N\Nc1ccccc1[N+](=O)[O-]	4µM*	-8%	7.6µM*	u	14%	19%
SMILES	NPC1 promoter act	Luc counter	FLuc counter	Rab9 prom act	ELG1 genotoxic	SMN2 splice enh
O=C(CN1C(=O)c2ccccc2S1(=O)=O)c1ccc2c(c1)OCCCO2	-40%	x	2.1µM*	-54%	-15%	x
O=C(CCNc1ccc(F)c(Cl)c1)c1ccco1	-4%	-1%	-3%	0%	-2%	-2%
C(=N\Nc1cc(N2CCCCC2)ncn1)/c1ccco1	u	x	4.8µM*	u	u	x
O=C(/C=C/c1ccc(Cl)cc1Cl)NC(=S)Nc1ccc(CN2CCOCC2)cc1	-1%	4%	-2%	7%	-1%	-23%
COc1ccc(CC(=O)N2N=C(c3ccncc3)CC2(O)C(F)(F)F)cc1 (stereo not drawn)	-37%	1%	5%	-22%	-3%	13%
CNC(=O)C1CC(=O)N(c2ccc(OCC(=O)N3CCCC3)cc2)C1 (stereo not drawn)	1%	x	-3%	1%	2%	x
CN(CCNC(=O)C1CCC(=O)N(Cc2cccc(F)c2)C1)CCc1ccccc1 (stereo not drawn)	-1%	x	0%	2%	2%	x
COc1cccc(NC(=O)CC(=O)c2ccccc2)c1	3.5µM*	x	17µM*	2.8µM*	u	x
Cc1ccc(-c2cc(C(=O)N3CCN(c4ncccn4)CC3)c3cc(Br)ccc3n2)o1	2%	-2%	4.8µM*	-3%	-5%	-14%
CC(C)CN1C(=O)c2ccc(NC(=O)c3ccco3)cc2C1=O	u	1%	19µM*	u	17%	x
COc1ccc(-c2cc(COc3ccccc3)on2)cc1	u	6%	11µM*	4µM*	u	u
O=C1NN(c2ccccc2)C(=O)/C1=C\c1ccc(-c2cc([N+](=O)[O-])ccc2O)o1	-3%	-27%	15µM*	-4%	1%	x
Cc1ccc2nc(-c3ccc(NC(=O)CSc4nc(N)cc(=O)[nH]4)cc3)sc2c1	2.8µM*	x	3.4µM*	2.8µM*	u	x
CSc1ccc(/C=C/c2cc(=O)c3ccccc3[nH]2)cc1	15%	-3%	u	u	13%	17%
Cc1ccc2c(c1)sc1ncc(NC(=O)c3ccc(F)cc3)c(=O)n12	-4%	-1%	-5%	-1%	5%	-13%
CS(=O)(=O)c1cccc(C(=O)Nc2ccc3c(c2)OCCCO3)c1	u	x	15µM*	3.5µM*	u	x
CCOC(=O)CSc1nc2ccsc2c(=O)[nH]1	1%	5%	-11%	2%	2%	x
O=C(CS(=O)(=O)c1ccccc1)Nc1ccccn1	-3%	4%	1%	-5%	2%	5%
O=C(Nc1ccc(N2CCCCC2)c(Cl)c1)c1cccnc1	2.8µM*	-1%	12µM*	2.8µM*	u	13µM*
O=C(NCc1ccco1)c1ccccc1	0%	x	0%	0%	-5%	x
Cc1nc2ccccn2c1C(=O)NNC(=S)Nc1ccccc1	10%	x	-8%	-2%	0%	x
